# Assay results reported in the supplement of paper PMC8728848.
# Shown is part of a subset that was picked to be rich in the strongest signals.
# B1: Clec18A (Homo sapiens) (protein)
# chain: PFHTCDLRIDGDCFMVSSEADTYYRARMKCQRKGGVLAQIKRQKVQDILAFYLGRLETTNEVIDSDFETRNFWIGLTYKTAKDSFRWATGEHQAFTSFAFGQPDNHGFGNCVELQASAAFNWNDQRCKTRNRYICQ
# Tests used:
# Assay in all cases: glycan array binding signal (z-score within array); higher = stronger binding
# Conditions in all cases: glycan notation: IUPAC condensed, linker removed
# Fuc(a1-2)Gal = molecular target: Fuc(a1-2)Gal
# Summary of the method: (§1)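 Glycan array data came from 3228 arrays in the Consortium for Functional Glycomics database, and only arrays with an available protein sequence were kept. Glycan names were put into IUPAC-condensed notation, and columns mapping to the same glycan were averaged. The binding signal is a within-array Z-score, averaged across arrays of one protein sequence run at different concentrations or buffers and across linkers. A negative Z-score can be read as non-binding.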
# [1] = molecular target: Fuc(a1-2)Gal(b1-4)GlcNAc(b1-3)GalNAc
# Summary of the method: as §1
# [2] = molecular target: Fuc(a1-2)Gal(b1-4)[Fuc(a1-3)]GlcNAc
# Summary of the method: as §1
# [3] = molecular target: Fuc(a1-2)[Gal(a1-3)]Gal(b1-3)GlcNAc(b1-6)GalNAc
# Summary of the method: as §1
# [4] = molecular target: Fuc(a1-2)[GalNAc(a1-3)]Gal(b1-3)GlcNAc(b1-2)Man(a1-3)[Fuc(a1-2)[GalNAc(a1-3)]Gal(b1-3)GlcNAc(b1-2)Man(a1-6)]Man(b1-4)GlcNAc(b1-4)GlcNAc
# Summary of the method: as §1
# [5] = molecular target: Fuc(a1-2)[GalNAc(a1-3)]Gal(b1-4)GlcNAc(b1-2)Man(a1-3)[Fuc(a1-2)[GalNAc(a1-3)]Gal(b1-4)GlcNAc(b1-2)Man(a1-6)]Man(b1-4)GlcNAc(b1-4)GlcNAc
# Summary of the method: as §1
# [6] = molecular target: Fuc(a1-2)[GalNAc(a1-3)]Gal(b1-4)GlcNAc(b1-3)Gal(b1-4)GlcNAc(b1-3)Gal(b1-4)GlcNAc
# Summary of the method: as §1
# [7] = molecular target: Fuc(a1-2)[GalNAc(a1-3)]Gal(b1-4)[Fuc(a1-3)]GlcNAc
# Summary of the method: as §1
# Fuc(a1-3)GlcNAc = molecular target: Fuc(a1-3)GlcNAc
# Summary of the method: as §1
# [8] = molecular target: Fuc(a1-3)[Gal(b1-4)]GlcNAc(b1-3)GalNAc
# Summary of the method: as §1
# [9] = molecular target: Fuc(a1-3)[Gal3S(b1-4)]GlcNAc
# Summary of the method: as §1
# [10] = molecular target: Fuc(a1-3)[GalNAc(b1-4)]GlcNAc
# Summary of the method: as §1
# [11] = molecular target: Gal(a1-3)Gal(b1-3)GlcNAc(b1-3)GalNAc
# Summary of the method: as §1
# [12] = molecular target: Gal(a1-3)[Gal(a1-4)]Gal(b1-4)GlcNAc
# Summary of the method: as §1
# Gal(b1-3)Gal = molecular target: Gal(b1-3)Gal
# Summary of the method: as §1
# Gal(b1-3)GlcNAc(b1-2)Man = molecular target: Gal(b1-3)GlcNAc(b1-2)Man
# Summary of the method: as §1
# [13] = molecular target: Gal(b1-3)GlcNAc(b1-2)Man(a1-3)[Gal(b1-3)GlcNAc(b1-2)Man(a1-6)]Man(b1-4)GlcNAc(b1-4)GlcNAc
# Summary of the method: as §1
# [14] = molecular target: Gal(b1-3)GlcNAc(b1-3)Gal(b1-3)GlcNAc
# Summary of the method: as §1
# [15] = molecular target: Gal(b1-3)[Fuc(a1-4)]GlcNAc(b1-3)Gal(b1-3)[Fuc(a1-4)]GlcNAc
# Summary of the method: as §1
# [16] = molecular target: Gal(b1-4)GlcNAc(b1-2)Man(a1-3)[Gal(b1-4)GlcNAc(b1-2)Man(a1-6)]Man(b1-4)GlcNAc(b1-4)GlcNAc
# Summary of the method: as §1
# [17] = molecular target: Gal(b1-4)GlcNAc(b1-2)[Gal(b1-4)GlcNAc(b1-6)]Man(a1-6)[Gal(b1-4)GlcNAc(b1-2)Man(a1-3)]Man(b1-4)GlcNAc(b1-4)[Fuc(a1-6)]GlcNAc
# Summary of the method: as §1
# [18] = molecular target: Gal(b1-4)GlcNAc(b1-3)Gal(b1-4)GlcNAc
# Summary of the method: as §1
# [19] = molecular target: Gal(b1-4)GlcNAc(b1-3)Gal(b1-4)GlcNAc(b1-3)Gal(b1-4)GlcNAc
# Summary of the method: as §1
# [20] = molecular target: Gal(b1-4)GlcNAc(b1-3)Gal(b1-4)GlcNAc(b1-3)Gal(b1-4)GlcNAc(b1-2)[Gal(b1-4)GlcNAc(b1-3)Gal(b1-4)GlcNAc(b1-3)Gal(b1-4)GlcNAc(b1-6)]Man(a1-6)[Gal(b1-4)GlcNAc(b1-3)Gal(b1-4)GlcNAc(b1-3)Gal(b1-4)GlcNAc(b1-2)Man(a1-3)]Man(b1-4)GlcNAc(b1-4)[Fuc(a1-6)]GlcNAc
# Summary of the method: as §1
# [21] = molecular target: Gal(b1-4)GlcNAc(b1-3)Gal(b1-4)GlcNAc(b1-3)Gal(b1-4)GlcNAc(b1-3)Gal(b1-4)GlcNAc(b1-3)Gal(b1-4)GlcNAc(b1-2)Man(a1-3)[Gal(b1-4)GlcNAc(b1-3)Gal(b1-4)GlcNAc(b1-3)Gal(b1-4)GlcNAc(b1-3)Gal(b1-4)GlcNAc(b1-3)Gal(b1-4)GlcNAc(b1-2)Man(a1-6)]Man(b1-4)GlcNAc(b1-4)GlcNAc
# Summary of the method: as §1
# [22] = molecular target: Gal(b1-4)GlcNAc(b1-3)[Gal(b1-4)GlcNAc(b1-6)]Gal(b1-4)GlcNAc
# Summary of the method: as §1
# Gal(b1-4)GlcNAc6P = molecular target: Gal(b1-4)GlcNAc6P
# Summary of the method: as §1
# Gal(b1-6)Gal = molecular target: Gal(b1-6)Gal
# Summary of the method: as §1
# Gal6S(b1-3)GlcNAc = molecular target: Gal6S(b1-3)GlcNAc
# Summary of the method: as §1
# Gal6S(b1-3)GlcNAc6S = molecular target: Gal6S(b1-3)GlcNAc6S
# Summary of the method: as §1
# Glc(a1-6)Glc(a1-6)Glc = molecular target: Glc(a1-6)Glc(a1-6)Glc
# Summary of the method: as §1
# GlcA(b1-6)Gal = molecular target: GlcA(b1-6)Gal
# Summary of the method: as §1
# [23] = molecular target: GlcA3S(b1-3)Gal(b1-4)GlcNAc(b1-2)Man
# Summary of the method: as §1
# [24] = molecular target: GlcNAc(b1-2)Man(a1-3)[GlcNAc(b1-2)Man(a1-6)]Man(b1-4)GlcNAc(b1-4)[Fuc(a1-6)]GlcNAc
# Summary of the method: as §1
# [25] = molecular target: GlcNAc(b1-2)[GlcNAc(b1-4)]Man(a1-3)[GlcNAc(b1-2)Man(a1-6)]Man(b1-4)GlcNAc(b1-4)GlcNAc
# Summary of the method: as §1
# [26] = molecular target: GlcNAc(b1-3)[GlcNAc(b1-6)]Gal(b1-4)GlcNAc
# Summary of the method: as §1
# [27] = molecular target: GlcNAc(b1-3)[GlcNAc(b1-6)]GalNAc
# Summary of the method: as §1
# GlcNAc(b1-6)GalNAc = molecular target: GlcNAc(b1-6)GalNAc
# Summary of the method: as §1
# [28] = molecular target: Neu5Ac(a2-3)Gal(b1-3)GalNAc(b1-3)Gal(a1-4)Gal(b1-4)Glc
# Summary of the method: as §1
# [29] = molecular target: Neu5Ac(a2-3)Gal(b1-3)GlcNAc(b1-2)Man
# Summary of the method: as §1
# [30] = molecular target: Neu5Ac(a2-3)Gal(b1-4)GlcNAc(b1-2)Man(a1-3)[Neu5Ac(a2-6)Gal(b1-4)GlcNAc(b1-2)Man(a1-6)]Man(b1-4)GlcNAc(b1-4)GlcNAc
# Summary of the method: as §1
# [31] = molecular target: Neu5Ac(a2-3)Gal(b1-4)GlcNAc(b1-2)[Neu5Ac(a2-3)Gal(b1-4)GlcNAc(b1-4)]Man(a1-3)[GlcNAc(b1-4)][Neu5Ac(a2-3)Gal(b1-4)GlcNAc(b1-2)[Neu5Ac(a2-3)Gal(b1-4)GlcNAc(b1-6)]Man(a1-6)]Man(b1-4)GlcNAc(b1-4)GlcNAc
# Summary of the method: as §1
# [32] = molecular target: Neu5Ac(a2-3)Gal(b1-4)GlcNAc(b1-2)[Neu5Ac(a2-3)Gal(b1-4)GlcNAc(b1-4)]Man(a1-3)[GlcNAc(b1-4)][Neu5Ac(a2-3)Gal(b1-4)GlcNAc(b1-4)Man(a1-6)]Man(b1-4)GlcNAc(b1-4)GlcNAc
# Summary of the method: as §1
# [33] = molecular target: Neu5Ac(a2-3)Gal(b1-4)GlcNAc(b1-3)Gal(b1-4)[Fuc(a1-3)]GlcNAc
# Summary of the method: as §1
# [34] = molecular target: Neu5Ac(a2-6)Gal(b1-4)GlcNAc(b1-3)Gal(b1-3)GlcNAc
# Summary of the method: as §1
# [35] = molecular target: Neu5Ac(a2-6)Gal(b1-4)GlcNAc(b1-3)Gal(b1-4)GlcNAc(b1-2)Man(a1-3)[Neu5Ac(a2-6)Gal(b1-4)GlcNAc(b1-3)Gal(b1-4)GlcNAc(b1-2)Man(a1-6)]GalNAc
# Summary of the method: as §1
# [36] = molecular target: Neu5Ac(a2-6)Gal(b1-4)GlcNAc(b1-3)Gal(b1-4)GlcNAc(b1-6)[Gal(b1-3)]GalNAc
# Summary of the method: as §1
# [37] = molecular target: Neu5Ac(a2-6)Gal(b1-4)GlcNAc(b1-3)[Neu5Ac(a2-6)Gal(b1-4)GlcNAc(b1-6)]GalNAc
# Summary of the method: as §1
# [38] = molecular target: Neu5Ac(a2-6)Gal(b1-4)GlcNAc(b1-6)[Gal(b1-3)]GalNAc
# Summary of the method: as §1
# [39] = molecular target: Neu5Ac(a2-8)Neu5Ac(a2-3)[GalNAc(b1-4)]Gal(b1-4)Glc
# Summary of the method: as §1
# [40] = molecular target: Neu5Ac(b2-6)Gal(b1-4)GlcNAc
# Summary of the method: as §1
binder,measurement,setting,value
B1,glycan array binding signal (z-score),Fuc(a1-2)Gal,-0.536
same,glycan array binding signal (z-score),[1],-0.366
same,glycan array binding signal (z-score),[2],-0.32
same,glycan array binding signal (z-score),[3],1.74
same,glycan array binding signal (z-score),[4],-0.538
same,glycan array binding signal (z-score),[5],4.62
same,glycan array binding signal (z-score),[6],-0.814
same,glycan array binding signal (z-score),[7],-0.083
same,glycan array binding signal (z-score),Fuc(a1-3)GlcNAc,-0.783
same,glycan array binding signal (z-score),[8],-0.458
same,glycan array binding signal (z-score),[9],0.178
same,glycan array binding signal (z-score),[10],0.38
same,glycan array binding signal (z-score),[11],-0.324
same,glycan array binding signal (z-score),[12],2.29
same,glycan array binding signal (z-score),Gal(b1-3)Gal,-0.801
same,glycan array binding signal (z-score),Gal(b1-3)GlcNAc(b1-2)Man,-0.886
same,glycan array binding signal (z-score),[13],0.56
same,glycan array binding signal (z-score),[14],4.51
same,glycan array binding signal (z-score),[15],0.734
same,glycan array binding signal (z-score),[16],1.15
same,glycan array binding signal (z-score),[17],3.1
same,glycan array binding signal (z-score),[18],3.23
same,glycan array binding signal (z-score),[19],0.45
same,glycan array binding signal (z-score),[20],3.83
same,glycan array binding signal (z-score),[21],0.263
same,glycan array binding signal (z-score),[22],0.596
same,glycan array binding signal (z-score),Gal(b1-4)GlcNAc6P,0.093
same,glycan array binding signal (z-score),Gal(b1-6)Gal,3
same,glycan array binding signal (z-score),Gal6S(b1-3)GlcNAc,3.79
same,glycan array binding signal (z-score),Gal6S(b1-3)GlcNAc6S,-0.347
same,glycan array binding signal (z-score),Glc(a1-6)Glc(a1-6)Glc,-0.771
same,glycan array binding signal (z-score),GlcA(b1-6)Gal,8.1
same,glycan array binding signal (z-score),[23],-0.619
same,glycan array binding signal (z-score),[24],-0.289
same,glycan array binding signal (z-score),[25],-0.935
same,glycan array binding signal (z-score),[26],-0.673
same,glycan array binding signal (z-score),[27],-0.327
same,glycan array binding signal (z-score),GlcNAc(b1-6)GalNAc,0.314
same,glycan array binding signal (z-score),[28],2.87
same,glycan array binding signal (z-score),[29],1.04
same,glycan array binding signal (z-score),[30],-0.398
same,glycan array binding signal (z-score),[31],-0.652
same,glycan array binding signal (z-score),[32],-0.566
same,glycan array binding signal (z-score),[33],-0.342
same,glycan array binding signal (z-score),[34],-0.391
same,glycan array binding signal (z-score),[35],-0.045
same,glycan array binding signal (z-score),[36],0.884
same,glycan array binding signal (z-score),[37],3.01
same,glycan array binding signal (z-score),[38],1.17
same,glycan array binding signal (z-score),[39],4.6
same,glycan array binding signal (z-score),[40],0.965
